Measurements reported in PubChem BioAssay (NCI).
Compounds without any hit were thinned out: in the full panel of roughly 83,000, 20% have a hit.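 Percent growth is the endpoint: 0 to 100 indicates growth inhibition (40 means 60% inhibition), 0 means no net growth, and negative values indicate cell death.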 Calls of active or inactive are those of the source.

System: COLO 205 colon
Test: NCI-60 one-dose screen, 48 h (100 = growth as untreated, 0 = no growth, -100 = all killed)
Conditions: 10 µM unless noted
Description: Cells are grown in 96 well plates and exposed to the test compound for 48 hours. Compounds are tested at a single concentration, which is 10^-5 M for most compounds. The reported endpoint is percent growth (GI% or GIPRCNT), where numbers from 0 - 100% represent growth inhibition, and numbers from -100% - 0 represent cell death. For example, a value of 40 represents 60% growth inhibition. A value of 0 means no net growth occurred over the course of the experiment. A value of -40 indicates 40% of cells at the beginning of the experiment died by the end of the experiment. A value of -100 means all cells are dead at the end of the experiment.
NCI-60 Human Tumor Cell Lines Screen was performed using the standard one-dose NCI protocol, which is described in more detail at https://dtp.cancer.gov/discovery_development/nci-60/default.htm.
Compounds with GIPRCNT values below 10 were considered active. Activity score was based on GIPRCNT using the following formula: […]
Score is 0 for GIPRCNT values of 100 or above, 50 for GIPRCNT values of 0, and 100 for GIPRCNT values of -100.

Row | SMILES | growth
1 | Cc1c(C(=O)OC(=NC2CCCCC2)NC2CCCCC2)sc2c1c(=O)nc1c(C#N)n[nH]n12 | 120% (inactive)
2 | Cc1cccc(Cc2cnc(NC(=O)/C=C/c3ccco3)s2)c1 | 2.49% (active)
3 | COc1ccc(-c2csc(C3=C(O)CN(CCCN4CCCC4=O)C3=N)n2)cc1OC | 106% (inactive)
4 | N=C1CCC(=N)c2c1c(O)c1ccccc1c2O | 114% (inactive)
5 | CCCCCCCOc1c(OC)cc(C2CC(=O)Nc3c2c(C)nn3-c2nc3ccccc3[nH]2)cc1OC (stereo not given) | 3.24% (active)
6 | CC1=C(SCCC(=O)OC(C[Se]C2=C(C)C(=O)c3ccccc3C2=O)C(=O)NCCCCCC(=O)OCc2ccccc2)C(=O)c2ccccc2C1=O (stereo not given) | 40% (inactive)
7 | CC1=C([Se]CC(OC(=O)CC[Se]c2ccccc2)C(=O)NCCCCCC(=O)OCc2ccccc2)C(=O)c2ccccc2C1=O (stereo not given) | 105% (inactive)
8 | Cc1c(C(=O)N[C@@H](Cc2ccccc2)C(=O)C(=O)NCCc2ccccc2)[nH]c2ccccc2c1=O | 31.2% (inactive)
9 | c1c[nH]c(CNC2CCCCC2)c1 | 115% (inactive)
10 | OC(c1cccc(-n2ccc(C(F)(F)F)n2)c1)c1cnccc1NC1CCCCCC1 (stereo not given) | -47.2% (active)
11 | Cc1ccc(N(C(=O)CCc2c[nH]c3ccccc23)[C@H](C(=O)Nc2ccc(Cl)cc2)c2cccc([N+](=O)[O-])c2)cc1 | 95% (inactive)
12 | N#Cc1c(N)nc2c(C#N)c(NC(=O)c3ccccc3)nn2c1-c1ccccc1 | 103% (inactive)
13 | O=C1NC(=Nc2ccc(Cl)cc2)S/C1=C\c1cn(-c2ccccc2)nc1-c1ccccc1 | 96.7% (inactive)
14 | O=C(Nc1cccc(Cl)c1)c1cc(N=Nc2ccc([N+](=O)[O-])cc2Cl)ccc1O | 82.2% (inactive)
15 | C[C@@H]1N=C(c2ccc3ccccc3n2)Nc2nc3ccccn3c2C1=O | 113% (inactive)
16 | CCCCOc1nc2ccccc2cc1C1CNC(=O)c2ccccc2N1 (stereo not given) | 9.84% (active)
17 | CCN(CC)CCCCCCNc1cc(OC)c(Cl)c2cccnc12 | 55.1% (inactive)
18 | O=c1oc2ccccc2c(Cl)c1Cl | 11.8% (inactive)
19 | COC(=O)c1c2c(c(C)[n+]([O-])c1C)C(=O)C(NCc1ccc(F)c(Cl)c1)=CC2=O | -75.5% (active)
20 | c1csc(-c2c3ccc(=[N+]4CCCCC4)cc-3oc3cc(N4CCCCC4)ccc23)c1 | -61.5% (active)

Row | SMILES | growth
21 | Cc1ccc(Cl)c(NS(=O)(=O)c2ccc(-c3cnc(C4CC4)o3)cc2)c1 | -0.408% (active)
22 | C[C@H]1[C@H]2[C@H]3CC[C@@H]4[C@@]5(C)C/C(=C/c6ccco6)C(=O)C(C)(C)[C@@H]5CC[C@@]4(C)[C@]3(C)CC[C@]23CO[C@]1(C)[C@@H](C(=O)/C=C\c1ccco1)C3 | -6.84% (active)
23 | COc1ccc(-c2nc3c(N)c(CO)c(C)nc3o2)cc1 | 109% (inactive)
24 | CC(C)(C)OC(=O)Nc1ccc2c(c1)C(NC(=O)Nc1cccc(C#N)c1)CC(C)(C)O2 (stereo not given) | 53.7% (inactive)
25 | O=C(O)c1ccc2c(c1)CCC2 | 104% (inactive)
26 | COc1ccc(N=C(c2ccccc2)C2C(=O)c3ccccc3C2=O)cc1 | 102% (inactive)
27 | N=c1sc(Cc2ccc(Cl)cc2)cn1CC(=O)c1ccc(F)cc1 | 145% (inactive)
28 | COc1ccc2c(c1)O/C(=C\c1cccc(OCC(=O)Nc3nc4ccccc4s3)c1)C2=O | 104% (inactive)
29 | CNC(=O)NCC1OC(n2cnc3c(NC(=O)Nc4ccccc4)ncnc32)C(O[Si](C)(C)C(C)(C)C)C1CC(=O)N(C)OC (stereo not given) | -100% (active)
30 | Cc1ccc(NS(=O)(=O)c2ccc3c(c2)C2OCCC2C(c2ccc(C(=O)C(C)C)cc2)N3)cc1C (stereo not given) | 30.8% (inactive)
31 | Cc1c(C)c2c(c(C)c1OCC(=O)O)CC[C@@](C)(CCC[C@@H](C)CCC[C@@H](C)CCCC(C)C)O2 | -10.6% [50 µM] (active)
32 | C[n+]1cccc(CC(=O)NO)c1 | 97.7% (inactive)
33 | N=C1C(c2nc(-c3ccc(Br)cc3)cs2)=C(O)CN1Cc1cccnc1 | 87.5% (inactive)
34 | COc1ccccc1NC(=O)N/C(N)=N/c1nc2ccccc2s1 | -3.41% (active)
35 | O=C(NCCCNc1cc(-c2cn(-c3ccccc3)nc2-c2cccc(O)c2)ccn1)c1ccccc1 | -60.3% (active)
36 | CC1CC2Oc3ccc(Cl)cc3C(=O)N2O1 (stereo not given) | 108% (inactive)
37 | COc1ccc(S(=O)(=O)NCCNc2nccc(-c3c(-c4cccc(F)c4)nc4sccn34)n2)cc1 | 21.7% (inactive)
38 | Cc1cc(NCCCCNc2ccnc3cc(Cl)ccc23)nc(Nc2ccc(C(=O)N3CCCC3)cc2)n1 | -42.8% (active)
39 | Cc1ccc(-c2cc3c(cc2O)C2CCCCC2(N2CCOCC2)O3)cc1 (stereo not given) | 113% (inactive)
40 | COc1ccc(NC(=O)c2nc(-c3cc(OC)c(OC)c(OC)c3)n(-c3cccc4ccccc34)n2)cc1OC | 37.1% (inactive)
